Values without a mark were called inactive. Results filed as inconclusive are left out. Entries that show only a call come without a potency. The source made the active and inactive calls. Unless noted, calls come from the whole dose curve; as a rule, active = well fitted curve in the direction sought with a large enough effect in the repeat runs; inconclusive = weak or mixed curves; inactive = no such curve, though single readings can be large; an effect the other way counts as inactive or inconclusive.
Tests used:
[1] = qHTS assay to test for compound auto fluorescence at 460 nm (blue) in HEK293 cell free culture (AID 720681); note: potency is the fitted concentration of half-maximal effect
Summary of the method: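 Test compounds were pinned into cell-free culture medium (DMEM with 10% FBS) and fluorescence was read directly at Ex/Em 405/460 nm. Signals were expressed as fluorescence equivalents of triamterene, with DMSO vehicle as control.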

[2] = qHTS assay to test for compound auto fluorescence at 535 nm (green) in HEK293 cell free culture (AID 720682)
Summary of the method: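 Cell-free medium (DMEM, 10% FBS) receives compound or DMSO by pintool. Plate read directly at Ex 485/Em 535 nm. Signal converted to fluorescein equivalency.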

[3] = qHTS assay to test for compound auto fluorescence at 590 nm (red) in HEK293 cell free culture (AID 720683)
Summary of the method: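 Tox21 10K library compounds were pinned into cell-free DMEM with 10% FBS and fluorescence was read at excitation 540 nm. Activity is expressed as Rose Bengal sodium equivalency.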

[4] = qHTS assay to test for compound auto fluorescence at 590 nm (red) in HepG2 cell free culture (AID 720684)
Summary of the method: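 Red fluorescence (540 nm excitation, 590 nm emission) was measured after compound transfer into cell-free MEM supplemented with 10% FBS. Values are equivalencies against Rose Bengal sodium.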

[5] = qHTS assay to test for compound auto fluorescence at 460 nm (blue) in HepG2 cell free culture (AID 720685); note: potency is the fitted concentration of half-maximal effect
Summary of the method: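 Compound (23 nL) or DMSO pinned into cell-free MEM with 10% FBS; blue fluorescence read at 405/460 nm excitation/emission, expressed as auto-fluorescence equivalency to triamterene.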

[6] = qHTS assay to test for compound auto fluorescence at 535 nm (green) in HepG2 cell free culture (AID 720686)
[7] = qHTS assay to test for compound auto fluorescence at 460 nm (blue) in HepG2 cells (AID 720687); note: potency is the fitted concentration of half-maximal effect
Summary of the method: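 Cells (2,000/well in MEM with 10% FBS) attached overnight at 37 C, then were exposed to compound or DMSO for 1 hr at 37 C, 5% CO2. Fluorescence read at Ex/Em 405/460 nm, expressed as triamterene-equivalent signal.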

[8] = qHTS assay to identify small molecule antagonists of the glucocorticoid receptor (GR) signaling pathway - cell viability counter screen (AID 720693); note: nearly all actives have a fitted effect of over 55% in size; note: potency is the fitted concentration of half-maximal effect
[9] = qHTS assay for identifying genotoxic compounds that show differential cytotoxicity against isogenic chicken DT40 cell lines with known DNA damage response pathways - wild type cell line (AID 743012); note: nearly all actives have a fitted effect of over 60% in size; note: potency is the fitted concentration of half-maximal effect
Summary of the method: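 Wild-type DT40 cells (300/well) exposed to compounds for 40 hours at 37 C/5% CO2. Viability read by CellTiter-Glo luminescence after 30 min at room temperature.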

[10] = qHTS assay for identifying genotoxic compounds that show differential cytotoxicity against isogenic chicken DT40 cell lines with known DNA damage response pathways - Rev3 mutant cell line (AID 743014); note: nearly all actives have a fitted effect of over 55% in size; note: potency is the fitted concentration of half-maximal effect
[11] = qHTS assay to identify small molecule antagonists of the androgen receptor (AR) signaling pathway - cell viability counter screen (AID 743033; note: nearly all actives have a fitted effect of over 45% in size)
[12] = qHTS assay to identify small molecule antagonists of the androgen receptor (AR) signaling pathway using the MDA cell line - cell viability counter screen (AID 743041; note: nearly all actives have a fitted effect of over 45% in size)
Summary of the method: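 MDA-kb2 AR-luc human breast carcinoma cells (MMTV-luciferase, AR/GR responsive) were treated with compounds plus R1881 agonist for 16 h at 37 °C. Viability was read as CellTiter-Fluor fluorescence in the same wells as the reporter assay.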

[13] = qHTS assay for identifying genotoxic compounds that show differential cytotoxicity against isogenic chicken DT40 cell lines with known DNA damage response pathways - Rad54/Ku70 mutant cell line (AID 743015); note: nearly all actives have a fitted effect of over 60% in size; note: potency is the fitted concentration of half-maximal effect
[14] = biological target: Androgen receptor (Homo sapiens) (UniProt P10275); experiment: qHTS assay to identify small molecule antagonists of the androgen receptor (AR) signaling pathway (AID 743035; active = well fitted inhibition curve with a large enough effect in the signal ratio in the repeat runs, not every such curve was filed as active; the % refers to the signal ratio)
Androgen receptor (Homo sapiens), sequence (P10275 whole entry, looked up): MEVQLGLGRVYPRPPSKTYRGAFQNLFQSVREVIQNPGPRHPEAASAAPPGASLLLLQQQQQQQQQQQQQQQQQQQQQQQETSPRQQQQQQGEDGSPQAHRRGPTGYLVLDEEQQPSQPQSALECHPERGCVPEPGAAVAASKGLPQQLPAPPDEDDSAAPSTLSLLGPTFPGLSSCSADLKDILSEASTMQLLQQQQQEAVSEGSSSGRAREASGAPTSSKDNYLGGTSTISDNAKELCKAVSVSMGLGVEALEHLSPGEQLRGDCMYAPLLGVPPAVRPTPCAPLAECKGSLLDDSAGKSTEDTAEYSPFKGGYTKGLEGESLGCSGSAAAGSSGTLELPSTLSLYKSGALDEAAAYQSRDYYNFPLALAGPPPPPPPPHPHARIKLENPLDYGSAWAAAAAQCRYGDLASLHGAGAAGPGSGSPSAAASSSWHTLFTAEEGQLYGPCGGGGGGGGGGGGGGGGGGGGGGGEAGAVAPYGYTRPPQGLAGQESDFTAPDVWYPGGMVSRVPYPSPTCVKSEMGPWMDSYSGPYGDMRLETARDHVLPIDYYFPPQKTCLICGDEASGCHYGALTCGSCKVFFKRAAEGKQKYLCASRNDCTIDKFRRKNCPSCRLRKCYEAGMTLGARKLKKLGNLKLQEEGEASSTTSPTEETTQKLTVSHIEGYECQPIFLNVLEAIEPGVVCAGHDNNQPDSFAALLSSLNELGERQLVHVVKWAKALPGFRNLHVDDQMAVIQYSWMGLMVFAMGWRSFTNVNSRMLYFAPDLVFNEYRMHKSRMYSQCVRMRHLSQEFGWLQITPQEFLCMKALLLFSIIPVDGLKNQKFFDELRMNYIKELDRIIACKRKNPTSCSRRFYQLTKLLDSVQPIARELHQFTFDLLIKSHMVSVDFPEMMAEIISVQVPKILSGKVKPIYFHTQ
Summary of the method: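 HEK293 cells stably carrying UAS-beta-lactamase reporter, 2,000/well, given compounds plus R1881 agonist and incubated 16 h at 37C. LiveBLAzer B/G FRET substrate then added for 2 h at room temperature before fluorescence reading.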

[15] = biological target: Androgen receptor (Homo sapiens) (UniProt P10275); experiment: qHTS assay to identify small molecule agonists of the androgen receptor (AR) signaling pathway using the MDA cell line (AID 743040; note: nearly all actives have a fitted effect of over 20% in size)
Summary of the method: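 MDA-kb2 breast carcinoma cells stably carrying an MMTV-driven luciferase reporter (AR- and GR-responsive) were seeded and held 5 h at 37C, 0% CO2, then exposed to compounds in DMSO for 16 h. Luminescence was read 30 min after ONE-Glo addition.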

[16] = biological target: Androgen receptor (Homo sapiens) (UniProt P10275); experiment: qHTS assay to identify small molecule antagonists of the androgen receptor (AR) signaling pathway using the MDA cell line (AID 743042; note: nearly all actives have a fitted effect of over 55% in size)
Summary of the method: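 MDA-kb2 cells (human breast carcinoma, stably carrying an MMTV-luciferase reporter responsive to AR and GR) were plated at 3,000 cells/well and preincubated 5 hr at 37C, then given compound plus R1881 agonist for 16 h. ONE-Glo luminescence was read.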

[17] = qHTS assay to identify small molecule antagonists of the thyroid receptor (TR) signaling pathway - cell viability counter screen (AID 743064); note: nearly all actives have a fitted effect of over 50% in size
Summary of the method: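 GH3.TRE-Luc cells, 4 h pre-plating; cpd + T3 1 nM final; 37 °C 23.5 h; CellTiter-Fluor 30 min; fluorescence read.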

[18] = biological target: Glucocorticoid receptor (Homo sapiens) (UniProt P04150); experiment: qHTS assay to identify small molecule antagonists of the glucocorticoid receptor (GR) signaling pathway (AID 720692; active = well fitted inhibition curve with a large enough effect in the signal ratio in the repeat runs, not every such curve was filed as active; the % refers to the signal ratio; note: potency is the fitted concentration of half-maximal effect)
Glucocorticoid receptor (Homo sapiens), sequence (P04150 whole entry, looked up): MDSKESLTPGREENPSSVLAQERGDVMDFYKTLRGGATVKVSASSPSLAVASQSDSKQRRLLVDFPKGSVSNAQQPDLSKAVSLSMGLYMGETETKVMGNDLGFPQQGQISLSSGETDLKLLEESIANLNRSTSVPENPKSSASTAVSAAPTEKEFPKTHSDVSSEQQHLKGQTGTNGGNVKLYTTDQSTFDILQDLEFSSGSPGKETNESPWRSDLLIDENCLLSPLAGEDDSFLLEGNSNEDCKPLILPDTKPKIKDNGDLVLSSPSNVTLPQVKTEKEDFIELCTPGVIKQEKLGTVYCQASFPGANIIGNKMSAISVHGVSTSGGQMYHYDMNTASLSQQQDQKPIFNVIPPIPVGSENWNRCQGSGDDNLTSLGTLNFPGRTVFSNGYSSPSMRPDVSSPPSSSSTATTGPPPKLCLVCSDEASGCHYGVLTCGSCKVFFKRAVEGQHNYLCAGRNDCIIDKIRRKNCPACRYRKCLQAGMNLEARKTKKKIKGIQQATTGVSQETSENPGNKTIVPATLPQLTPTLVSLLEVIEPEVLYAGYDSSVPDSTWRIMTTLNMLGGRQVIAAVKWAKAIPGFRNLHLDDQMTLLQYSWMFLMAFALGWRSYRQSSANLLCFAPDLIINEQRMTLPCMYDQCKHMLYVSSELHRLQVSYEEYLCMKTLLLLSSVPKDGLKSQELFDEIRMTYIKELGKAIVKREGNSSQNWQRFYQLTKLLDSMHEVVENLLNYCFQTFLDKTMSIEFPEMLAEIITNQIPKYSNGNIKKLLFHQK
Summary of the method: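 GR-bla HeLa cells carrying a GRE-driven beta-lactamase reporter received compound after 4 h plating, then dexamethasone (5 nM final). After 18 h at 37C, the FRET substrate was loaded for 2 h at room temperature and fluorescence read.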

[19] = biological target: Glucocorticoid receptor (Homo sapiens) (UniProt P04150); experiment: qHTS assay to identify small molecule agonists of the glucocorticoid receptor (GR) signaling pathway (AID 720691; active = well fitted activation curve with a large enough effect in the signal ratio in the repeat runs, not every such curve was filed as active; the % refers to the signal ratio); conditions: GR-bla HeLa, beta-lactamase reporter ratio, 18 h; activation: at 62.4 µM (top of the series)
Summary of the method: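 GR-bla HeLa cells carrying a GRE-driven beta-lactamase reporter, exposed to compounds for 18 h at 37 C. Reporter activation read as fluorescence after 2 h with LiveBLAzer B/G FRET substrate at room temperature.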
Tags give direction and shape of the fitted curve or compound fluorescence and quenching.

Compound | Potency [1] | outcome [2] | outcome [3] | outcome [4] | Potency [5] | Potency [6] | Potency [7] | Potency [8] | Potency [9] | Potency [10] | Potency [11] | Potency [12] | Potency [13] | Potency [14] | outcome [15] | Potency [16] | Potency [17] | Potency [18] | Potency [19]
Cc1ccn2nc(S(=O)(=O)Nc3c(F)cccc3F)nc2n1 | inactive | inactive | inactive | inactive | inactive | inactive | inactive | inactive | inactive | inactive | inactive | inactive |  |  |  |  |  |  | 
CC(C)NCC(O)c1ccccc1Cl (stereo unspecified) | inactive | inactive | inactive | inactive | inactive | inactive | inactive | inactive | inactive | inactive | inactive | inactive | inactive | inactive | inactive | inactive | inactive |  | 
CC[C@]1(O)CC[C@H]2[C@@H]3CCC4=CCCC[C@@H]4[C@H]3CC[C@@]21C |  | inactive | inactive | inactive | inactive | inactive | inactive | 3.01 µM (active) | 8.41 µM (active) | 9.44 µM (active) | inactive | inactive | 13.3 µM (active) |  |  |  | inactive | 1.69 µM (active) | 
CNC(=O)/C=C(\C)OP(=O)(OC)OC |  | inactive | inactive | inactive | inactive | inactive | inactive | inactive | inactive | inactive | inactive | inactive | inactive |  |  |  |  | inactive | inactive
[Cl-].[Cl-].[Sn+2] | inactive | inactive | inactive | inactive | inactive | inactive | inactive | inactive | inactive | inactive | inactive | inactive |  |  |  |  | inactive |  | 
CC1CCCC1 |  |  |  |  |  |  |  |  | inactive | inactive | inactive | inactive | inactive |  |  |  | inactive |  | inactive
CCCCC(CC)COC(=O)OOC(C)(C)C (stereo unspecified) | inactive | inactive | inactive | inactive | inactive | inactive | inactive | inactive |  | inactive | inactive | inactive | inactive |  |  |  | inactive |  | 
CN | inactive | inactive |  |  | inactive | inactive | inactive | inactive |  | inactive | inactive | inactive | inactive |  |  |  | inactive | inactive | inactive
O=C(O)[C@H](O)[C@@H](O)C(=O)O | inactive | inactive | inactive | inactive | inactive | inactive | inactive | inactive | inactive | inactive | inactive | inactive |  |  |  |  | inactive |  | 
CCOP(=O)(OCC)Oc1cc(C)nc(C(C)C)n1 | inactive | inactive | inactive | inactive | inactive | inactive | inactive | inactive | inactive | inactive | inactive | inactive | inactive |  |  |  | inactive |  | inactive
[C-]1=CC=CC1.[Cl][Zr+2][Cl].c1cc[cH-]c1 |  | inactive | inactive | inactive |  | inactive |  | inactive | inactive | inactive | inactive | inactive | inactive |  |  |  | inactive |  | 
Nc1nc(N)nc(Cl)n1 |  | inactive | inactive |  | inactive | inactive | inactive | inactive | inactive | inactive | inactive | inactive | inactive |  |  |  | inactive | inactive | inactive
CC1CN1 (stereo unspecified) | inactive | inactive | inactive |  | inactive | inactive | inactive | inactive |  |  | inactive | inactive |  |  |  |  | inactive |  | 
c1ccc(Nc2ccc(Nc3ccccc3)cc2)cc1 |  | inactive |  | inactive | inactive | inactive | inactive | inactive |  | 21.6 µM (active) |  | inactive | 24.2 µM (active) |  |  |  |  |  | inactive
N#Cc1ccc(N(CC(N)=O)CC(F)(F)F)cc1C(F)(F)F | inactive | inactive | inactive | inactive | inactive | inactive | inactive | inactive |  | inactive | inactive | inactive |  |  |  |  | inactive |  | 
N#Cc1c2ccccc2cc2ccccc12 | 2.51 µM (active) | inactive | inactive | inactive | 2.51 µM [fluorescent] (active) | inactive | 2.82 µM [fluorescent] (active) | inactive |  | inactive | inactive | inactive | inactive |  | inactive | inactive |  |  | 
NC(=O)C(Cl)Cl | inactive | inactive | inactive | inactive | inactive | inactive | inactive | inactive |  | inactive | inactive | inactive |  |  |  |  | inactive | inactive | inactive
COP(=S)(OC)Oc1nc(Cl)c(Cl)cc1Cl | inactive | inactive | inactive | inactive | inactive | inactive | inactive | inactive |  | 61.1 µM (active) | inactive | inactive |  |  |  |  |  | inactive | inactive
CC(=O)[O-].CC(=O)[O-].O.O.O.[Pb+2] | inactive | inactive | inactive | inactive | inactive | inactive | inactive | inactive | inactive | inactive | inactive |  |  |  |  |  | inactive |  | 
